# Values joined by “and” are separate entries in the source; they are usually repeats but may differ in a detail not shown here. Equal values may be shown once. Inconclusive results are not listed. Active and inactive are the calls of the source. Cut-off read from the data, not from the text of the source, unless noted: active = inhibition above about 80%; inactive = the rest.
# How the values were obtained:
# [1] = viability loss in pontine glioma line – cell-based, SU-DIPG-XIII, MIPE5.0, CellTiter-Glo, qHTS, dose response (AID 1347064; cut-off not given, nearly all actives have AC50 up to about 23 µM); details: CellTiter-Glo ATP luminescence
# [2] = viability loss in pontine glioma line – cell-based, SU-DIPG-XXV, MIPE5.0, CellTiter-Glo, qHTS, dose response (AID 1347065; cut-off not given, nearly all actives have AC50 up to about 26 µM;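 note: cells exposed to compound for 48 hours before ATP readout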); details: CellTiter-Glo ATP luminescence
# [3] = growth inhibition of DIPG cells – cell-based, MIPE5.0 library, qHTS (AID 1347068; cut-off not given, nearly all actives have IC50 up to about 30 µM); details: SU-DIPG-XXV viability
# [4] = JHH-DIPG-1 glioma cell viability, MIPE5.0 library, CellTiter-Glo luminescence, qHTS (AID 1347067; cut-off not given, nearly all actives have AC50 up to about 26 µM;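 note: cells exposed to compound for 48 hours before readout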); details: JHH-DIPG-1 glioma viability, CellTiter-Glo ATP luminescence
# [5] = viability loss with induced miR-34 in A549 – imaging, A549 dox-inducible miR-34, nuclei and caspase counts, primary screen (AID 1347080;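 active = compounds whose cell count with miR-34 switched on is under 0.7 times the count with it off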); details: A549 miR-34 inducible, Hoechst nuclei count, 48 h
# [6] = MELAS cybrid and Rieske KO viability enhancers – cell-based, MELAS cybrids, Rieske KO mouse fibroblasts, CellTiter-Glo, primary screen (AID 1508586;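 active = mean z-score across replicates of 1.96 or higher in either the MELAS or the Rieske mutant cell line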;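 note: z relative to plate mean and SD of compound and empty wells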); details: low glucose
# [7] = galactose survival enhancers in mitochondrial complex I cybrids – cell-based, galactose medium, ATP luminescence, primary screen (AID 1645843;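 active = z-score of at least 1.8 in each of two replicates, scored against plate mean and spread of sample wells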;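 note: positive z means more ATP and so rescue of galactose-driven cybrid death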); details: complex I mutant cybrid cells, 72 h, stronger effect = higher value
# [8] = growth inhibition of DIPG cells – cell-based, MIPE4.0 library, CellTiter-Glo luminescence, qHTS (AID 1347066; cut-off not given, nearly all actives have AC50 up to about 30 µM;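 note: cells exposed to compound for 48 hours before readout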); details: SU-DIPG-VI viability, CellTiter-Glo ATP luminescence
# [9] = growth inhibition, single agent or in combination, cell-based, chromothripsis tumors, cisplatin or BGB combos (AID 1671449); details: LFS_MB_P medulloblastoma cells;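 note: cells exposed for 96 hours; 0% = vehicle DMSO and 100% = killing by high DMSO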
# [10] = growth inhibition, single agent and combos, cell-based, chromothripsis tumors, cisplatin or BGB combos (AID 1671450); details: HDN33 neuroblastoma cells, stronger effect = higher value;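 note: cells exposed to compound for four days; 0% = vehicle DMSO and 100% = cell killing by high DMSO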
# [11] = growth inhibition, single agents and combos, ICB984, cell-based, cisplatin or BGB combos, synergistic combos for chromothripsis tumors (AID 1671451; call rule not given here;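 note: cells exposed for 96 hours before readout; 0% = vehicle DMSO and 100% = killing by high DMSO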); details: ICB984 medulloblastoma cells, drug combinations, stronger effect = higher value
# [12] = growth inhibition, single agents and combos, LFS_MB_1R, cell-based, cisplatin or BGB combos, synergistic combos for chromothripsis tumors (AID 1671452); details: LFS_MB_1R medulloblastoma cells, stronger effect = higher value;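 note: cells exposed for 96 hours before readout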
# [13] = growth inhibition, single agents and combos, HTB85, cell-based, BGB or cisplatin IC20 combos, synergistic combos for chromothripsis tumors (AID 1671453); details: HTB85 osteosarcoma cells, drug combinations, stronger effect = higher value;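 note: cells exposed for 96 hours before readout; 0% = vehicle DMSO and 100% = high DMSO killing control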
# [14] = growth inhibition, single agents and combos, CRL2098, cell-based, BGB or cisplatin IC20 combos, synergistic combos for chromothripsis tumors (AID 1671454); details: CRL2098 osteosarcoma cells, drug combinations, stronger effect = higher value;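 note: cells exposed for 96 h before readout; 0% = vehicle DMSO and 100% = killing by high DMSO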
# [15] = growth inhibition, single agents and combos, HD-MB03, cell-based, BGB or cisplatin IC20 combos, synergistic combos for chromothripsis tumors (AID 1671455; in the data active = inhibition above about 83%;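 note: 0% = vehicle DMSO and 100% = high DMSO as cytotoxic control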); details: HD-MB03 medulloblastoma cells, stronger effect = higher value
# [16] = growth inhibition, single agents and combos, UWB1.289, cell-based, BGB or cisplatin combos, synergistic combos for chromothripsis tumors (AID 1671456); details: UWB1.289 ovarian carcinoma cells, stronger effect = higher value;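 note: cells exposed to compound for four days; 0% = vehicle DMSO and 100% = killing by high DMSO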
# [17] = growth inhibition, single agents and combos, LFS_MB_2R, cell-based, cisplatin combos, synergistic combos for chromothripsis tumors (AID 1671457); details: LFS_MB_2R medulloblastoma cells, stronger effect = higher value;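 note: cells exposed to compound for four days before readout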
# [18] = growth inhibition, MDA-MB-436, cell-based, BGB or cisplatin combos, synergistic combos for chromothripsis tumors (AID 1671458; call rule not given here;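 note: cells exposed for 96 hours; 0% = vehicle DMSO and 100% = killing by high DMSO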); details: MDA-MB-436 breast carcinoma growth inhibition, drug combinations, stronger effect = higher value
# [19] = UWB1.289_BRCA1 ovarian cancer growth, cell-based, BGB or cisplatin combinations (AID 1671459); details: UWB1.289 BRCA1 ovarian carcinoma, drug combinations, stronger effect = higher value
# [20] = drug combination toxicity in non-malignant astrocytes – cell-based, BGB or cisplatin IC20 combos, cytotoxicity control for chromothriptic childhood tumor combination screen (AID 1671460); details: Human astrocytes, viability inhibition, drug combinations, at 0.5 µM, stronger effect = higher value;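 note: cells exposed to compounds for 96 hours before viability readout; 0% = vehicle and 100% = killing control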
# [21] = BT084 cell growth, single and combined drugs, ICGC_MB145, cisplatin and BGB IC40 combos (AID 1671461); details: BT084 medulloblastoma cells, drug combinations, stronger effect = higher value;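 note: cells exposed to drugs for 96 hours; 0% = vehicle DMSO and 100% = high DMSO full killing control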
# [22] = RCMB18 cell growth, single agent and combined, cisplatin and BGB IC40 combos (AID 1671462); details: RCMB18 medulloblastoma cells, stronger effect = higher value;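 note: cells exposed to compound for four days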
# [23] = CRL1545 cell growth, single agent and combined, cisplatin and BGB IC20 combos (AID 1671464); details: CRL1545 osteosarcoma cells, stronger effect = higher value;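 note: cells exposed to compound for 96 hours before readout; 0% = vehicle DMSO and 100% = high DMSO killing control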
# [24] = stronger effect = lower value, cell number ratio, induced over uninduced
# [25] = measured here: relative caspase fold change +Dox/-Dox
# [26] = measured here: total cells with miR-34 induction, stronger effect = lower value
# [27] = measured here: total cells without miR-34 induction
# [28] = MELAS cybrid survival, CellTiter-Glo 48 h, stronger effect = higher value
# [29] = Rieske KO mouse fibroblast survival, CellTiter-Glo 72 h
# [30] = measured here: combination with BGB IC40, at 0.05 µM
# [31] = measured here: with BGB IC20 combination, at 0.5 µM
# [32] = measured here: with cisplatin IC20 combination, at 0.5 µM
# [33] = measured here: combination with cisplatin, at 0.5 µM
# [34] = measured here: combination with cisplatin, at 5 µM
smiles,measurement,setting,value
Cc1cc(-c2cnn3c(NCC4CC(C)(O)C4)cc(Oc4cccnc4)nc23)ccc1C(=O)NC1CC1 (centres undefined),outcome,[1],inactive
same,AC50,[2],1.48 µM (active)
same,outcome,[3],inactive
Cc1nnc(C(C)C)n1C1CC2CCC(C1)N2CCC(NC(=O)C1CCC(F)(F)CC1)c1ccccc1 (centres undefined),outcome,[1],inactive
same,outcome,[2],inactive
same,outcome,[4],inactive
same,outcome,[3],inactive
same,fold change,[5]; [24],0.913 (inactive) and 0.876 (inactive)
same,fold change,[5]; [25],0.655 and 0.632
same,cell count,[5]; [26],8280 and 7990
same,cell count,[5]; [27],9060 and 9120
same,z-score,[6]; [28],0.322 (inactive) and -0.218 (inactive)
same,z-score,[6]; [29],-0.412 and -0.846
same,z-score,[7],0.505 (inactive)
Nc1nc2c(c(=O)[nH]1)N1CN(c3ccc(C(=O)N[C@@H](CCC(=O)O)C(=O)O)cc3)CC1CN2 (some centres undefined),outcome,[1],inactive
same,outcome,[4],inactive
Nc1ccn([C@@H]2C(F)=C(CO)[C@@H](O)[C@H]2O)c(=O)n1,outcome,[1],inactive
same,outcome,[4],inactive
same,outcome,[3],inactive
CCCS(=O)(=O)Nc1ccc(F)c(C(=O)c2c[nH]c3ncc(Cl)cc23)c1F,outcome,[1],inactive
same,outcome,[8],inactive
same,outcome,[3],inactive
same,fold change,[5]; [24],0.766 (inactive)
same,fold change,[5]; [25],1.15
same,cell count,[5]; [26],4220
same,cell count,[5]; [27],5520
same,z-score,[6]; [28],-0.49 (inactive)
same,z-score,[6]; [29],0.575
CSC[C@H]1CN(Cc2c[nH]c3c(N)ncnc23)C[C@@H]1O,outcome,[1],inactive
same,outcome,[4],inactive
same,outcome,[3],inactive
COC1CCN(C(=O)c2cc(Cc3n[nH]c(=O)c4ccccc34)ccc2F)CC1,outcome,[1],inactive
same,outcome,[2],inactive
same,outcome,[4],inactive
same,outcome,[3],inactive
same,fold change,[5]; [24],0.934 (inactive)
same,fold change,[5]; [25],0.846
same,cell count,[5]; [26],6330
same,cell count,[5]; [27],6780
same,z-score,[6]; [28],-0.18 (inactive)
same,z-score,[6]; [29],-0.126
same,inhibition,"[9]; at 0.5 µM, stronger effect = higher value",-12.1% (inactive) and -16.1% (inactive)
same,inhibition,"[9]; measured here: combination with BGB IC20, at 0.005 µM",-30.7% and -15.3%
same,inhibition,"[9]; measured here: combination with BGB IC40, at 0.005 µM",-38.1% and -33.1%
same,inhibition,[9]; [30],-30.5% and -42.3%
same,inhibition,"[9]; measured here: combination with cisplatin, at 0.5 µM, stronger effect = higher value",-37.8% and -19.2%
same,inhibition,"[9]; measured here: combination with cisplatin, at 5 µM, stronger effect = higher value",-40.5% and -57.1%
same,inhibition,"[10]; BGB combo, at 5 µM",-13.6% and 13.4%
same,inhibition,[10]; at 0.5 µM,-10.1% (inactive) and -7.74% (inactive)
same,inhibition,"[10]; cisplatin combo, at 5 µM",23.9% and 26%
same,inhibition,[10]; [31],-20.4% and -10.8%
same,inhibition,[10]; [32],5.53% and -9.06%
same,inhibition,"[10]; single agent, at 5 µM",14.4% and 38.9%
same,inhibition,"[11]; BGB IC20 combo, at 0.005 µM",-4.23% and -19.5%
same,inhibition,"[11]; BGB IC40 combo, at 0.005 µM",-0.687% and -29.1%
same,inhibition,"[11]; BGB IC40 combo, at 0.05 µM",-13.2% and -21.3%
same,inhibition,[11]; at 0.5 µM,-24.6% (inactive) and -24.2% (inactive)
same,inhibition,"[11]; cisplatin combo, at 0.05 µM",-19% and -25.6%
same,inhibition,"[11]; cisplatin combo, at 0.5 µM",-40.6% and -12.4%
same,inhibition,"[11]; cisplatin combo, at 5 µM",-8.06% and -25.7%
same,inhibition,"[11]; measured here: 5 uM single agent, at 5 µM",0.595% and -12.2%
same,inhibition,[12]; at 0.5 µM,-26.2% (inactive) and -13.9% (inactive)
same,inhibition,[12]; [30],-15.2% and -8.03%
same,inhibition,[12]; [33],-30.2% and -13%
same,inhibition,[12]; [34],-19.4% and -3.56%
same,inhibition,[13]; at 0.5 µM,-11.4% (inactive) and 6.36% (inactive)
same,inhibition,"[13]; measured here: with BGB IC20, at 0.5 µM",-12.2% and -3.86%
same,inhibition,"[13]; measured here: with BGB IC20, at 5 µM",12.4% and 5.4%
same,inhibition,"[13]; measured here: with cisplatin IC20, at 0.5 µM",-10.7% and 2.43%
same,inhibition,"[13]; measured here: with cisplatin IC20, at 5 µM",15.8% and -12.3%
same,inhibition,"[13]; single agent, at 5 µM",16.7% and 8.18%
same,inhibition,[14]; at 0.5 µM,-48.1% (inactive) and -65.8% (inactive)
same,inhibition,"[14]; measured here: combination with BGB at IC20, at 0.5 µM",-70.3% and -24.2%
same,inhibition,"[14]; measured here: combination with cisplatin at IC20, at 0.5 µM",-35.2% and -114%
same,inhibition,[15]; at 0.5 µM,-3.93% (inactive) and -2.04% (inactive)
same,inhibition,"[15]; measured here: combo with BGB at IC20, at 0.5 µM",-9.33% and -8.78%
same,inhibition,"[15]; measured here: combo with cisplatin at IC20, at 0.5 µM",4.14% and 1.92%
same,inhibition,[16]; at 0.5 µM,-6.03% (inactive) and 1.25% (inactive)
same,inhibition,"[16]; measured here: inhibition with BGB combination, at 0.05 µM",-33.1% and -12.4%
same,inhibition,"[16]; measured here: inhibition with cisplatin combination, at 0.05 µM",-15.7% and -19.5%
same,inhibition,[17]; at 0.5 µM,-18.3% (inactive) and -16.9% (inactive)
same,inhibition,[17]; [33],-12.3% and -23.2%
same,inhibition,[17]; [34],-8.19% and -16.7%
same,inhibition,[18]; at 0.5 µM,-6.48% (inactive) and 5.83% (inactive)
same,inhibition,"[18]; measured here: BGB combination, at 0.5 µM",-20.6% and -13.1%
same,inhibition,"[18]; measured here: BGB combination, at 5 µM",-22% and -12.5%
same,inhibition,"[18]; measured here: cisplatin combination, at 0.5 µM",-7.18% and 13.4%
same,inhibition,"[18]; measured here: cisplatin combination, at 5 µM",19.7% and 25.3%
same,inhibition,"[19]; BGB combination, concentration series, at 5 µM",-17.2% and 8.15%
same,inhibition,[19]; at 0.5 µM,-15.2% (inactive) and 1.82% (inactive)
same,inhibition,"[19]; cisplatin combination, concentration series, at 5 µM",1.96% and 12.2%
same,inhibition,[20],-2.67% (inactive) and 18.6% (inactive)
same,inhibition,[20]; measured here: combo with BGB IC20,-0.687% and 1.82%
same,inhibition,[20]; measured here: combo with cisplatin IC20,-3.5% and 25%
same,inhibition,[21]; at 0.5 µM,-21.1% (inactive) and -16.8% (inactive)
same,inhibition,"[21]; cisplatin combination, at 0.5 µM",-20.5% and -64%
same,inhibition,"[21]; cisplatin combination, at 5 µM",-29.9% and -19.1%
same,inhibition,"[21]; measured here: BGB IC40 combination 0.05 uM, at 0.05 µM",-40% and -3%
same,inhibition,"[21]; single agent, at 5 µM",-18% and 3.41%
same,inhibition,[22]; at 0.5 µM,-19.3% (inactive) and -19.5% (inactive)
same,inhibition,"[22]; cisplatin combo, at 5 µM",-5.98% and -18.2%
same,inhibition,"[22]; measured here: BGB IC40 combination, at 0.05 µM",-15.8% and -4.12%
same,inhibition,[22]; [33],-25.7% and -45.6%
same,inhibition,"[22]; single agent, at 5 µM",-29.2% and -17.7%
same,inhibition,[23]; at 0.5 µM,8.49% (inactive) and 7.34% (inactive)
same,inhibition,[23]; [31],-9.33% and -2.37%
same,inhibition,[23]; [32],16.1% and 10.8%
same,inhibition,"[23]; single agent, at 0.05 µM",5.73% and -15.4%
same,inhibition,"[23]; single agent, at 5 µM",42.8% and 34.1%
